# Reference: the supplement of paper PMC6897291
# Counter-ions that a name gives are not always drawn.
# Key:
# U-2932 [1] = test: growth inhibition by drug alone (1 - RLU/untreated control) (fraction); higher = stronger inhibition; conditions: 177Lu-lilotomab satetraxetan 0 ug/ml
# Outline: (§1)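 A radiolabelled anti-CD37 antibody conjugate (~600 MBq/mg) was applied for 18 h at 0.5 µg/ml to RIVA and 1 µg/ml to U-2932 cells, with untreated cells run alongside. All cells were washed and seeded at 3,000 cells/well onto library-printed plates at 10/100 nM (RIVA) or 10/1,000 nM (U-2932). Growth inhibition was based on RealTime-Glo luminescence compared with untreated no-drug wells. Daily reads began on day 3 after 1 h at 37°C, with each value being 1 − RLU/mean of the 48 such wells on that plate.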
# RIVA [2] = test: as above; conditions: 177Lu-lilotomab satetraxetan 0 ug/ml
# Outline: as §1
# U-2932 [3] = test: growth inhibition by drug plus 177Lu-lilotomab satetraxetan (1 - RLU/untreated control) (fraction); higher = stronger inhibition; conditions: 177Lu-lilotomab satetraxetan 1 ug/ml
# Outline: as §1
# RIVA [4] = test: as above; conditions: 177Lu-lilotomab satetraxetan 0.5 ug/ml
# Outline: as §1
Compound,"growth inhibition by drug alone (U-2932 [1]; 10 nM, time (day): 3)","growth inhibition by drug alone (U-2932 [1]; 10 nM, time (day): 4)","growth inhibition by drug alone (U-2932 [1]; 10 nM, time (day): 5)","growth inhibition by drug alone (U-2932 [1]; 10 nM, time (day): 6)","growth inhibition by drug alone (U-2932 [1]; 1000 nM, time (day): 3)","growth inhibition by drug alone (U-2932 [1]; 1000 nM, time (day): 4)","growth inhibition by drug alone (U-2932 [1]; 1000 nM, time (day): 5)","growth inhibition by drug alone (U-2932 [1]; 1000 nM, time (day): 6)","growth inhibition by drug alone (RIVA [2]; 10 nM, time (day): 3)","growth inhibition by drug alone (RIVA [2]; 10 nM, time (day): 4)","growth inhibition by drug alone (RIVA [2]; 10 nM, time (day): 5)","growth inhibition by drug alone (RIVA [2]; 10 nM, time (day): 6)","growth inhibition by drug alone (RIVA [2]; 100 nM, time (day): 3)","growth inhibition by drug alone (RIVA [2]; 100 nM, time (day): 4)","growth inhibition by drug alone (RIVA [2]; 100 nM, time (day): 5)","growth inhibition by drug alone (RIVA [2]; 100 nM, time (day): 6)","growth inhibition by drug plus 177Lu-lilotomab satetraxetan (U-2932 [3]; 10 nM, time (day): 3)","growth inhibition by drug plus 177Lu-lilotomab satetraxetan (U-2932 [3]; 10 nM, time (day): 4)","growth inhibition by drug plus 177Lu-lilotomab satetraxetan (U-2932 [3]; 10 nM, time (day): 5)","growth inhibition by drug plus 177Lu-lilotomab satetraxetan (U-2932 [3]; 10 nM, time (day): 6)","growth inhibition by drug plus 177Lu-lilotomab satetraxetan (U-2932 [3]; 1000 nM, time (day): 3)","growth inhibition by drug plus 177Lu-lilotomab satetraxetan (U-2932 [3]; 1000 nM, time (day): 4)","growth inhibition by drug plus 177Lu-lilotomab satetraxetan (U-2932 [3]; 1000 nM, time (day): 5)","growth inhibition by drug plus 177Lu-lilotomab satetraxetan (U-2932 [3]; 1000 nM, time (day): 6)","growth inhibition by drug plus 177Lu-lilotomab satetraxetan (RIVA [4]; 10 nM, time (day): 3)","growth inhibition by drug plus 177Lu-lilotomab satetraxetan (RIVA [4]; 10 nM, time (day): 4)","growth inhibition by drug plus 177Lu-lilotomab satetraxetan (RIVA [4]; 10 nM, time (day): 5)","growth inhibition by drug plus 177Lu-lilotomab satetraxetan (RIVA [4]; 10 nM, time (day): 6)","growth inhibition by drug plus 177Lu-lilotomab satetraxetan (RIVA [4]; 100 nM, time (day): 3)","growth inhibition by drug plus 177Lu-lilotomab satetraxetan (RIVA [4]; 100 nM, time (day): 4)","growth inhibition by drug plus 177Lu-lilotomab satetraxetan (RIVA [4]; 100 nM, time (day): 5)","growth inhibition by drug plus 177Lu-lilotomab satetraxetan (RIVA [4]; 100 nM, time (day): 6)"
C#CCN(C)CC1=Cc2ccccc2Oc2ccccc21,0.0712,0.0296,-0.0381,-0.0948,0.056,0.0596,0.000991,0.0366,-0.0236,-0.0211,-0.0438,-0.145,-0.121,-0.0828,-0.112,-0.138,0.0301,0.075,0.128,0.198,0.0289,0.0839,0.129,0.233,0.602,0.618,0.628,0.62,0.573,0.617,0.634,0.63
C[N+](C)([O-])CCNc1ccc(NCC[N+](C)(C)[O-])c2c1C(=O)c1c(O)ccc(O)c1C2=O [Banoxantrone dihydrochloride],-0.0281,-0.0255,-0.149,-0.168,-0.0598,-0.0493,-0.082,-0.106,-0.171,-0.248,-0.397,-0.545,-0.338,-0.41,-0.557,-0.705,-0.00903,0.0168,0.0134,-0.00428,0.0744,0.142,0.219,0.381,0.391,0.472,0.484,0.498,0.446,0.551,0.571,0.588
C=CC[C@@H]1/C=C(\C)C[C@H](C)C[C@H](OC)[C@H]2O[C@@](O)(C(=O)C(=O)N3CCCC[C@H]3C(=O)O[C@H](/C(C)=C/[C@@H]3CC[C@@H](O)[C@H](OC)C3)[C@H](C)[C@@H](O)CC1=O)[C@H](C)C[C@@H]2OC [FK-506 (Tacrolimus)],0.267,0.364,0.442,0.532,0.227,0.39,0.449,0.553,0.737,0.636,0.618,0.602,0.867,0.796,0.777,0.783,0.323,0.406,0.478,0.594,0.206,0.367,0.459,0.574,0.801,0.806,0.834,0.875,0.87,0.859,0.89,0.913
Cc1ccc(C(=O)Nc2ccc(CN3CCN(C)CC3)c(C(F)(F)F)c2)cc1C#Cc1cnc2cccnn12,-0.0855,-0.101,-0.212,-0.304,0.619,0.711,0.699,0.718,-0.13,-0.226,-0.275,-0.383,0.59,0.607,0.6,0.53,-0.1,-0.0253,0.0155,0.0448,0.74,0.819,0.844,0.883,0.39,0.475,0.499,0.509,0.689,0.752,0.77,0.788
O=c1oc2c(O)c(O)cc3c(=O)oc4c(O)c(O)cc1c4c23 [Ellagic acid],-0.0386,-0.0333,-0.0157,0.0286,-0.0768,-0.0331,-0.0763,-0.143,-0.12,-0.115,-0.166,-0.332,-0.107,-0.127,-0.152,-0.219,-0.0253,-0.00558,0.0162,0.137,-0.104,-0.00651,0.0116,0.067,0.371,0.481,0.517,0.531,0.323,0.399,0.402,0.388
Cc1cnc(-c2cnc(NCCNc3ccc(C#N)cn3)nc2-c2ccc(Cl)cc2Cl)[nH]1,0.154,0.101,0.0269,-0.034,0.119,0.0751,-0.139,-0.197,0.0622,0.0911,0.0352,-0.132,-0.000657,0.0178,-0.0435,-0.16,0.0605,0.123,0.113,0.204,0.0116,0.0464,0.0105,0.0661,0.532,0.598,0.613,0.613,0.455,0.536,0.536,0.541
C[C@]12CC[C@@H]3c4ccc(O)cc4CC[C@H]3[C@@H]1CCC2=O [Estrone],0.0961,0.0749,0.0943,-0.00298,0.0954,0.046,0.0242,-0.126,-0.099,-0.0604,-0.112,-0.295,-0.445,-0.269,-0.323,-0.542,0.0282,0.0899,0.127,0.0988,0.0277,0.0438,0.0954,0.209,0.474,0.569,0.585,0.601,0.271,0.43,0.447,0.475
CNC(=O)c1cc(Oc2ccc(NC(=O)Nc3ccc(Cl)c(C(F)(F)F)c3)c(F)c2)ccn1 [Regorafenib (BAY 73-4506)],0.146,0.0913,0.0627,-0.0165,0.26,0.284,0.302,0.217,0.0302,0.118,0.0999,0.0537,0.189,0.262,0.302,0.293,0.125,0.179,0.283,0.319,0.269,0.291,0.39,0.48,0.632,0.688,0.717,0.733,0.463,0.581,0.629,0.644
COc1cc(C(=O)NC(=S)Nc2cccc(NC(=O)c3ccccc3)c2)cc(OC)c1OC,0.147,0.139,0.0192,-0.0981,0.0988,0.139,0.108,0.0418,0.0482,0.0356,0.0061,-0.153,0.0949,0.0458,0.00408,-0.0801,0.0383,0.0678,0.111,0.148,-0.0454,0.0986,0.0849,0.125,0.491,0.568,0.58,0.595,0.562,0.589,0.588,0.568
"Cn1cnc([N+](=O)[O-])c1Sc1ncnc2[nH]cnc12 [Azathioprine (Azasan, Imuran)]",0.0201,-0.00369,0.00367,0.0444,0.0785,0.0404,0.00445,0.131,-0.0287,-0.0923,-0.12,-0.24,-0.168,-0.224,-0.259,-0.337,0.00188,0.0643,0.101,0.167,0.0755,0.0766,0.124,0.326,0.505,0.533,0.565,0.573,0.444,0.518,0.521,0.529
COc1cc2ncnc(Nc3ccc(F)c(Cl)c3)c2cc1NC(=O)/C=C/CN1CCCCC1,-0.101,-0.0931,-0.078,0.0128,-0.222,-0.156,-0.164,-0.0283,-0.299,-0.339,-0.376,-0.409,-0.261,-0.3,-0.331,-0.346,-0.0733,-0.0275,0.0218,0.0574,-0.26,-0.16,-0.0838,0.0995,0.446,0.525,0.55,0.538,0.262,0.366,0.387,0.392
O=C(O)CCc1ccc(NCc2cccc(Oc3ccccc3)c2)cc1,-0.00379,-0.0257,-0.0189,-0.0582,-0.0179,-0.0506,-0.13,-0.129,-0.138,-0.183,-0.212,-0.37,-0.259,-0.306,-0.351,-0.547,-0.0541,0.038,0.0596,0.0671,-0.0069,0.0299,0.0402,0.126,0.476,0.546,0.562,0.557,0.432,0.527,0.552,0.561
O=C(O)C1(C(=O)O)CCC1.[NH2-].[NH2-].[Pt+2] [Carboplatin],0.0266,-0.0103,-0.0119,-0.000763,-0.0124,-0.0343,-0.0455,0.00969,-0.0898,-0.143,-0.162,-0.249,-0.121,-0.164,-0.182,-0.229,-0.0315,0.0327,0.0748,0.141,0.0161,0.0456,0.0793,0.221,0.458,0.519,0.538,0.54,0.528,0.554,0.565,0.569
Cc1ccc(NC(=O)c2ccc(CN3CC[C@H](N(C)C)C3)c(C(F)(F)F)c2)cc1Nc1nccc(-c2cncnc2)n1 [Bafetinib (INNO-406)],0.0934,0.0624,-0.0124,0.0553,0.0275,-0.0147,-0.073,0.062,0.236,0.204,0.191,0.188,-0.279,-0.213,-0.225,-0.275,0.0136,0.0566,0.138,0.239,0.00697,0.00776,0.0531,0.226,0.594,0.623,0.652,0.658,0.392,0.503,0.513,0.535
